Measured values published in PubChem BioAssay (Tox21).
Records with an inconclusive call do not appear. Active and inactive are the calls of the source. Calls follow the shape of the full dose curve.

What was measured:
[1] = target: Acetylcholinesterase (Homo sapiens) (UniProt P22303); test: Acetylcholinesterase (AChE) small molecule antagonists: colormetric cell-based qHTS assay (AID 1347395); also: nearly all actives have a fitted effect of over 30% in size
In short: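 Endogenous AChE of human neuroblastoma SH-SY5Y cells was measured with an Ellman-type DTNB/acetylthiocholine mix. Compound pretreatment lasted 30 min at 37 C; substrate reaction ran 90 min at 37 C.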

[2] = target: Acetylcholinesterase (Homo sapiens) (UniProt P22303); test: Acetylcholinesterase (AChE) small molecule antagonists: enzyme-based qHTS assay (AID 1347397); conditions: Potency: AChE enzyme activity inhibition; outcome: AChE enzyme activity inhibition; also: nearly all actives have a fitted effect of over 55% in size
In short: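 Human recombinant acetylcholinesterase; substrate acetylthiocholine; thiocholine quantified with DTNB (colorimetric). Compound preincubation 30 min RT; reaction 10 min RT.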

[3] = target: Acetylcholinesterase (Homo sapiens) (UniProt P22303); test: Acetylcholinesterase (AChE) small molecule antagonists: fluorescence cell-based qHTS assay (AID 1347398); conditions: Potency: AChE activity; outcome: AChE activity; also: nearly all actives have a fitted effect of over 50% in size
In short: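 Thiocholine generated from acetylthiocholine by SH-SY5Y cell AChE is detected with Thiolite Green (Ex/Em 490/520 nm) after 40 min at room temperature, following 30 min compound pretreatment at 37 C.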

[4] = target: Acetylcholinesterase (Homo sapiens) (UniProt P22303); test: Acetylcholinesterase (AChE) small molecule antagonists: enzyme-based qHTS assay with human liver microsomes (AID 1347399); conditions: Potency: qHTS inhibition; outcome: qHTS inhibition; also: nearly all actives have a fitted effect of over 60% in size
In short: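 Recombinant human AChE (50 mU/mL in the enzyme mix) and human liver microsomes (0.25 mg/mL final) were preincubated with compound and NADPH (0.25 mg/mL final) for 30 min at 37 C. Acetylthiocholine/DTNB was then added; thiocholine was read colorimetrically after 10 min at room temperature.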
% is scaled to controls: 0 for no effect and ±100 for the full control effect.

Chain of Acetylcholinesterase (Homo sapiens) (P22303 whole entry, looked up): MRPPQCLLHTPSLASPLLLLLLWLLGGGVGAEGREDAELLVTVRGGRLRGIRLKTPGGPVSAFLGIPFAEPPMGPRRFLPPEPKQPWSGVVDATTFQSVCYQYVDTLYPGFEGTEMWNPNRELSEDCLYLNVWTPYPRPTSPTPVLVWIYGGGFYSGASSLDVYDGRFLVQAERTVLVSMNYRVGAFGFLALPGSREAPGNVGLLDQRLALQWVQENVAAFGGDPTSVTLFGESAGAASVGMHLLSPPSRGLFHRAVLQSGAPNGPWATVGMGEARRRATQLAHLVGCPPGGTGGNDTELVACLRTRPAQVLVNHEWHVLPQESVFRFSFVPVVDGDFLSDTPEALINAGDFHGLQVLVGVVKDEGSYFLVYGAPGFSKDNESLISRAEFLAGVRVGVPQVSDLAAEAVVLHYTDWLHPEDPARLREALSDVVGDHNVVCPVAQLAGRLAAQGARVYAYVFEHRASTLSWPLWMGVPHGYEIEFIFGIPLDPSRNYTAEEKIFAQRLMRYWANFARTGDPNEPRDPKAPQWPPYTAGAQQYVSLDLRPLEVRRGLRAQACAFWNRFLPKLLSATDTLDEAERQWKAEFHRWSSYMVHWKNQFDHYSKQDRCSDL

COc1ccc([C@@H]2Sc3ccccc3NC(=O)[C@@H]2O)cc1
inactive: Potency [1] | Potency [2] | Potency [3] | Potency [4]

O=C(/N=N/C(=O)OCc1ccccc1)OCc1ccccc1
inactive: Potency [1] | Potency [2] | Potency [3] | Potency [4]

CCOCN(C(=O)CS(=O)(=O)O)c1c(C)cccc1CC
inactive: Potency [1] | Potency [2] | Potency [3] | Potency [4]

Nc1nnc(-c2ccc([N+](=O)[O-])o2)o1
inactive: Potency [1] | Potency [2] | Potency [3] | Potency [4]

C1CCCCCCCCCCC1
inactive: activity, negative = inhibition [1] -0.403% [at 23.6 µM] | activity change, negative = inhibition [2] 0.515% [at 23.6 µM] | activity change, negative = inhibition [3] 7.82% [at 23.8 µM] | activity change, negative = inhibition [4] -0.0559% [at 23.6 µM]

C=C(C)C(=O)OCCC[Si](Cl)(Cl)Cl
inactive: Potency [1] | Potency [2] | Potency [3] | Potency [4]

O=C(c1ccccc1)C1CCC1
inactive: Potency [1] | Potency [2] | Potency [3] | Potency [4]

N#CCCCC(C#N)CCC#N (configuration not stated)
inactive: Potency [1] | Potency [2] | Potency [3] | Potency [4]

CC(C)(O)c1ccc(C(C)(C)O)cc1
inactive: Potency [1] | Potency [2] | Potency [3] | Potency [4]

CCCCCCCCOC(=O)CCCCCCCCC(=O)OCCCCCCCC
inactive: Potency [1] | Potency [2] | Potency [3] | Potency [4]

O=C(/C=C/c1ccc(O)c(O)c1)O[C@@H]1C[C@](O)(C(=O)O)C[C@@H](O)[C@H]1O
inactive: Potency [1] | Potency [2] | Potency [3] | Potency [4]

CC(=O)c1ccc[nH]1
inactive: Potency [1] | Potency [2] | Potency [3] | Potency [4]

CC(C)Cc1ccc(C(C)C(=O)OCc2ccccn2)cc1 (configuration not stated)
inactive: Potency [1] | Potency [2] | Potency [3] | Potency [4]
